The supplement of paper PMC10849652
Targets with a hit are over-represented here; the source holds about 7,900 in all. About 0.6% of all pairs of compound and target were hits. A number with no mark means an inactive call.

Compound: C1=CC=C(C=C1)[C@H](COC2=CC3=C(C=C2)NC(=O)N3)NC(=O)C4=CC=CN(C4=O)CC5=CC(=C(C=C5)F)F
Assay: log2 fold change, soluble protein after heating vs DMSO (PISA); higher = thermal stabilisation; K562 cells, 10 uM, 30 min; active = over 0.2 and 3.5 SD of the protein, either way, in both replicates (recomputed)
Method in brief: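 K562 cells at 2×10^6 cells/mL were treated for 30 min with 10 μM compound, and aliquots were heated for 3 min over 48°C-58°C before pooling. Extraction used PBS with 0.5% NP-40 at 4°C, and soluble protein was the supernatant after 21,000xg for 90 min, measured by TMTpro 16plex LC-MS/MS with channel sums equalised. Thermal stability values, relative to control samples and from duplicates, are log2 fold changes.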

Sequence of UniProt Q502W6 (Q502W6 whole entry, looked up): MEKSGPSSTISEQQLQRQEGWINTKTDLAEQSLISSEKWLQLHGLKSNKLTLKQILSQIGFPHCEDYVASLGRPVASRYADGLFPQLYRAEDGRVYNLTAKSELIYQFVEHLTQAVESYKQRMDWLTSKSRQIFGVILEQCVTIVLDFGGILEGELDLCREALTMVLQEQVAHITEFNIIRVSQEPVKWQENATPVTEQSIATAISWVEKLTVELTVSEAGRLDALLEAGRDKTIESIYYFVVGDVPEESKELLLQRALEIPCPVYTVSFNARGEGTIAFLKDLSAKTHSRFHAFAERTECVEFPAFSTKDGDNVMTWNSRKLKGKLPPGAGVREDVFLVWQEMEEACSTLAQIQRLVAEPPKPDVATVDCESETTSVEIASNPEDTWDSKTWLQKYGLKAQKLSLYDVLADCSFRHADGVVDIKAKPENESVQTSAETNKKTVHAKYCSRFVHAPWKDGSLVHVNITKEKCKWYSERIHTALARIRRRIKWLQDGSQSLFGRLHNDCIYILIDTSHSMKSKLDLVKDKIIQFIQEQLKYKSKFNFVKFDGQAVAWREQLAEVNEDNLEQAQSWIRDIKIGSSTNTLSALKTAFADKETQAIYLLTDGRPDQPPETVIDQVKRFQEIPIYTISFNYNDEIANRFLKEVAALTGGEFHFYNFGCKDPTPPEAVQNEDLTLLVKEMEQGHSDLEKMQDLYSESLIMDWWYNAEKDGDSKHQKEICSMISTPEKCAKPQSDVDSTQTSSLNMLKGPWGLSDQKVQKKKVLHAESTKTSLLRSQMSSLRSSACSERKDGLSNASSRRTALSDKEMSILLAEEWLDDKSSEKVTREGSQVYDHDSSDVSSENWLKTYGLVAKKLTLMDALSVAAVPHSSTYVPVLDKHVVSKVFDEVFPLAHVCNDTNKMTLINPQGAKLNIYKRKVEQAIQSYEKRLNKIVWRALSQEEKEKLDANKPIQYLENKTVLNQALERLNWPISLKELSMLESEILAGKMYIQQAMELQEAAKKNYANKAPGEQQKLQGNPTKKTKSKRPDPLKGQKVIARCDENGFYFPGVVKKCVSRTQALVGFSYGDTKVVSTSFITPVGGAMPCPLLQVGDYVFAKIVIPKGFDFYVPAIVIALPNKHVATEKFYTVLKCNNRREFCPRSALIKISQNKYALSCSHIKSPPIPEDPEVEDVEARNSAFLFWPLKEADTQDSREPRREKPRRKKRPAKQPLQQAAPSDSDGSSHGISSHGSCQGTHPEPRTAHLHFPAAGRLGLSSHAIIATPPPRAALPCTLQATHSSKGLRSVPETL
Sequence of UniProt P26368 (P26368 whole entry, looked up): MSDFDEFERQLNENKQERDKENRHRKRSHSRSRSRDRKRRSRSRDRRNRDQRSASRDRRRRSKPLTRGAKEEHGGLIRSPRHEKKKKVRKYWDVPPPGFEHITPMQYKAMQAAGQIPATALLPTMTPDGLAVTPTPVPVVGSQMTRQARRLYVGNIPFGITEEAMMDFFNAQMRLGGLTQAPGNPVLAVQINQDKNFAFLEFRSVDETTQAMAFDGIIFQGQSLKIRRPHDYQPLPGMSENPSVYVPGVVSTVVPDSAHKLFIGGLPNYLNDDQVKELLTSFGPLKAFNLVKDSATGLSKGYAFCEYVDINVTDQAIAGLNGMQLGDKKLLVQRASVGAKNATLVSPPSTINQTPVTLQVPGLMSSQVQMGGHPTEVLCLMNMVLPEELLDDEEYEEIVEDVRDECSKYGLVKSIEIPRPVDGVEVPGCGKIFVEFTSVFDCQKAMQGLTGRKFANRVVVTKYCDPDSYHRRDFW
Sequence of UniProt O95155 (O95155 whole entry, looked up): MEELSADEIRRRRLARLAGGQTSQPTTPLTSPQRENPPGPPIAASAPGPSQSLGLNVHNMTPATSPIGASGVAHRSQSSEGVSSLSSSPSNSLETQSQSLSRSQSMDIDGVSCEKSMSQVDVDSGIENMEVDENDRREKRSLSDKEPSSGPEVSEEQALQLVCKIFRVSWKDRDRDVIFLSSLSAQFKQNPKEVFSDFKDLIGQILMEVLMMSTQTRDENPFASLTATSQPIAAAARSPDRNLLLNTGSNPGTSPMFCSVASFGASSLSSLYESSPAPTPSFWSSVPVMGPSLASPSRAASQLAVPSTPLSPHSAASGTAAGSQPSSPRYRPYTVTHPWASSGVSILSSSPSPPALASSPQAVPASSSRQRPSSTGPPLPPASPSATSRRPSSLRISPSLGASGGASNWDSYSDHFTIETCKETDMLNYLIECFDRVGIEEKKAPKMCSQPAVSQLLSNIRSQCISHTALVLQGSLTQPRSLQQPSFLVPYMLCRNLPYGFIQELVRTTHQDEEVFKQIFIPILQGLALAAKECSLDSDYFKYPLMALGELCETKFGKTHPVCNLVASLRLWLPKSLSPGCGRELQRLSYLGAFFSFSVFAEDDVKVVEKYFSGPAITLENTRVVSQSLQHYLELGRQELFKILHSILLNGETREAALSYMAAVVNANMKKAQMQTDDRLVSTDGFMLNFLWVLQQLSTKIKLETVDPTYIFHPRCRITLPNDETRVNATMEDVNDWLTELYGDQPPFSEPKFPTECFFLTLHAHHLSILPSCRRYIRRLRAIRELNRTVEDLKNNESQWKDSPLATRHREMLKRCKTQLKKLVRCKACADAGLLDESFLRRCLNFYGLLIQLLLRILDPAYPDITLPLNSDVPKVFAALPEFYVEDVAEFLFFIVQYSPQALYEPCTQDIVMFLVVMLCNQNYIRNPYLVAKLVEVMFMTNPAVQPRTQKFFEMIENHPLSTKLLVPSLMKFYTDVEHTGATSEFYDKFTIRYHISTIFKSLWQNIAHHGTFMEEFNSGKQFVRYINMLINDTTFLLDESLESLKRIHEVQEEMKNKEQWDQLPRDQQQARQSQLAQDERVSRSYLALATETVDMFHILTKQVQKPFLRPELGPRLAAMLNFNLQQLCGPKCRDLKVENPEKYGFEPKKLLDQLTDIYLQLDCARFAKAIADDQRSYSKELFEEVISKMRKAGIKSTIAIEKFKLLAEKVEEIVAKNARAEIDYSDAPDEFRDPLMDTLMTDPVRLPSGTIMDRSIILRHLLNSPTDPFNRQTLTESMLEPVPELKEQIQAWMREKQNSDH
Sequence of UniProt Q6ZXV5 (Q6ZXV5 whole entry, looked up): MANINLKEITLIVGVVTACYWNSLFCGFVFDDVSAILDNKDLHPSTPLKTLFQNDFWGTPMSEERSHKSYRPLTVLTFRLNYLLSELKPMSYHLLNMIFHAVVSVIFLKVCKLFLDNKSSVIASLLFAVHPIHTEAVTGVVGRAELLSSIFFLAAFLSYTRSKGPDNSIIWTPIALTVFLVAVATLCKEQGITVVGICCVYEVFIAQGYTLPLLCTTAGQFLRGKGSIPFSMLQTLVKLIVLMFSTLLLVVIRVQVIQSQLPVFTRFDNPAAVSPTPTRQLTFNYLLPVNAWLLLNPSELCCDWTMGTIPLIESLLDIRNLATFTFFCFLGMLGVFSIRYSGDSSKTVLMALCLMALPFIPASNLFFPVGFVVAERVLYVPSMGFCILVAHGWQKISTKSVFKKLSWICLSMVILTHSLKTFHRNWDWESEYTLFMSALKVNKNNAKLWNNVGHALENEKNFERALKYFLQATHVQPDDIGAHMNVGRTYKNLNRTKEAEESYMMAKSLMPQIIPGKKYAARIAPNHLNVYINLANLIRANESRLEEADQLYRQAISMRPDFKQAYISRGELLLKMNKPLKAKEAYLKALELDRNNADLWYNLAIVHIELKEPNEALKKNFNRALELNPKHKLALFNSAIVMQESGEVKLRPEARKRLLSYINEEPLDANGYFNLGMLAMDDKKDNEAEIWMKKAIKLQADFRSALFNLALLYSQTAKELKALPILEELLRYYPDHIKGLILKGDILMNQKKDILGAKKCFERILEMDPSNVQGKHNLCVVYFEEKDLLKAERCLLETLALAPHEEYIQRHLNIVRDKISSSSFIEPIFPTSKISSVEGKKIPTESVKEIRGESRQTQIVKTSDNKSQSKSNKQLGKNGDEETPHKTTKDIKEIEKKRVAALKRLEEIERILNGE
Sequence of UniProt Q15642 (Q15642 whole entry, looked up): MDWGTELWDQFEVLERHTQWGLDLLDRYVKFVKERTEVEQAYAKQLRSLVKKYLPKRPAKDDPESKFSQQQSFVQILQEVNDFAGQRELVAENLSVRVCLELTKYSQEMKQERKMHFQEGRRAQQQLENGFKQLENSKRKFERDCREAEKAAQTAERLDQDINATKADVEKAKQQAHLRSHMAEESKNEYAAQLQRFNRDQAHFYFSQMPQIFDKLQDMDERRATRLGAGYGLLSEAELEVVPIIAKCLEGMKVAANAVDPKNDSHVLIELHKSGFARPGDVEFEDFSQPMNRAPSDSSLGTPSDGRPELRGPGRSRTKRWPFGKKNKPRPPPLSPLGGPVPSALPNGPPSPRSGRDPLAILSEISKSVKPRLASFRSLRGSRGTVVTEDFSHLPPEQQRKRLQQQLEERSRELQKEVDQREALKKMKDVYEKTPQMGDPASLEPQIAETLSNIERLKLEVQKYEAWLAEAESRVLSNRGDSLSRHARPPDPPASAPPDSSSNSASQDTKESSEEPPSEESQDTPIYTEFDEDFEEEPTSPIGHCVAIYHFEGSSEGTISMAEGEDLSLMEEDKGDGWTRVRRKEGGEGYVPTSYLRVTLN
Sequence of UniProt Q53S58 (Q53S58 whole entry, looked up): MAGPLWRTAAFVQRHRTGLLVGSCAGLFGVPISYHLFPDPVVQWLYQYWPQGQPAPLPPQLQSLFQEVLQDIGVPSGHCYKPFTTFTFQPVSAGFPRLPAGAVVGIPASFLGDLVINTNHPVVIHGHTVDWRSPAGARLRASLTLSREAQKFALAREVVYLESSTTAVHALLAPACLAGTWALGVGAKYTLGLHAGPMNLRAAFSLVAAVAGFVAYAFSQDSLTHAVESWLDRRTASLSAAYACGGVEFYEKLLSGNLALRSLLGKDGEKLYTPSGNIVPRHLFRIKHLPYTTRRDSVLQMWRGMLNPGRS
Sequence of UniProt Q9UBK9 (Q9UBK9 whole entry, looked up): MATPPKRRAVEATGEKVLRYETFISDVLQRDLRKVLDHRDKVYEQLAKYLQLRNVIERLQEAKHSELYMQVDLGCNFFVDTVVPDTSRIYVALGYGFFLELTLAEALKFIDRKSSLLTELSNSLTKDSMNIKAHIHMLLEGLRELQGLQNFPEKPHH

| Target | log2 fold change |
| --- | --- |
| TRAPPC8 (UniProt Q9Y2L5) | -0.01 |
| VPS50 (UniProt Q96JG6) | -0.039 |
| TMTC3 (UniProt Q6ZXV5) | -0.012 |
| XRCC6 (UniProt P12956) | -0.04 |
| UTP4 (UniProt Q969X6) | 0.009 |
| WDR43 (UniProt Q15061) | 0.026 |
| TMEM263 (UniProt Q8WUH6) | -0.152 |
| TRIP10 (UniProt Q15642) | 0.016 |
| UHRF1BP1L (UniProt A0JNW5) | 0.024 |
| USP25 isoform 3 (UniProt Q9UHP3) | -0.02 |
| TUBA4A (UniProt C9JJQ8) | -0.081 |
| TOE1 (UniProt Q96GM8) | 0.049 |
| U2AF2 (UniProt P26368) | -0.004 |
| WASHC5 (UniProt Q12768) | 0.034 |
| VPS41 (UniProt P49754) | -0.028 |
| TOP2A isoform 4 (UniProt P11388) | 0.157 |
| TXNIP (UniProt Q9H3M7) | -0.011 |
| TNFAIP8 isoform 4 (UniProt O95379) | -0.021 |

| Target | log2 fold change |
| --- | --- |
| TXN2 (UniProt Q99757) | 0.027 |
| VPS33B (UniProt Q9H267) | -0.102 |
| TMEM177 (UniProt Q53S58) | 0.036 |
| TXNL4B (UniProt Q9NX01) | 0.1 |
| TXNRD1 (UniProt Q16881) | -0.066 |
| WDR61 (UniProt Q9GZS3) | -0.035 |
| TRIM28 (UniProt Q13263) | -0.029 |
| UBAP2L isoform 1 (UniProt Q14157) | 0.038 |
| UBR2 (UniProt Q8IWV8) | -0.16 |
| UBE2J2 isoform 3 (UniProt Q8N2K1) | 0.003 |
| VPS13B (UniProt Q7Z7G8) | 0 |
| WRB (UniProt O00258) | 0.002 |
| XPOT (UniProt O43592) | -0.028 |
| UBE4B isoform 4 (UniProt O95155) | -0.019 |
| VWA3B isoform 6 (UniProt Q502W6) | -0.161 |
| VPS53 isoform 4 (UniProt Q5VIR6) | -0.009 |
| UXT isoform 2 (UniProt Q9UBK9) | 0.046 |
| TMEM189-UBE2V1 (UniProt I3L0A0) | -0.047 |
